DPM-DC inhibit – S. pneumoniae DPM-DC inhibitors, primary screen, biochemical, PK/LDH-coupled NADH fluorescence; 0.49% of 65,000 active; diphosphomevalonate decarboxylase (Streptococcus pneumoniae D39); AID 556, 2006; calls only at 10 µM; purified DPM-DC;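 active = the 320 compounds with the highest percent inhibition in the single-dose primary screen, excluding strongly autofluorescent ones, cut at about 32% in these data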;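 note: kinetic rate of NADH fluorescence loss reporting ADP formed by the decarboxylase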
Spn MK inh – S. pneumoniae MK inhibitors, primary screen, biochemical, PK/LDH-coupled NADH absorbance. mevalonate kinase [Streptococcus pneumoniae D39]. purified MK, PK/LDH-coupled NADH absorbance 340 nm. inhibition, % at 10 µM. 0.48% of 65,000 active. AID 555, 2006;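 active = ranked among the strongest by inhibition in the single 10 µM screen, a fixed top-ranked set picked for dose follow-up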
NADH coupling – inhibitors of PK/LDH coupling enzymes, profiling panel, artefact control, biochemical, MLSMR library; coupled PK/LDH NADH assays, four targets; AID 774, 2007; 0.02% of 65,000 active; IC50, µM (highest dose often 10 µM), without a hit: top-dose inhibition;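 active = single-dose screening hits from any of four coupled enzyme assays that gave an IC50 when retested across doses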;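 note: the DPM-DC format reads NADH fluorescence rather than 340 nm absorbance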
Spn PMK inh – S. pneumoniae PMK inhibitors, primary screen, biochemical, mevalonate pathway, pilot trial included | phosphomevalonate kinase (Streptococcus pneumoniae D39) | purified PMK, PK/LDH-coupled NADH absorbance 340 nm | inhibition, % at 10 µM | 0.49% of 65,000 active;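 active = top-ranked compounds by inhibition in the single 10 µM screen, taking a fixed number of the strongest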;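 note: 0% = full reaction with DMSO carrier and 100% = background rate without enzyme reaction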
Autofluor 339 – intrinsic fluorescence of library compounds, ex339/em460 – biochemical, MLSMR library, data from DPM-DC assay, artefact control, profiling panel | 5.5% of 65,000 active | AID 709, 2007 | compound autofluorescence, ex339/em460 nm, NADH buffer; stronger effect = higher value; 1 = no-compound wells, NADH background | fluorescence fold increase at 10 µM;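 active = at 10 µM, mean starting fluorescence two-fold or more over control wells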;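 note: signal is the first read of a kinetic run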
Abs 340nm – compound light absorbance at 340 nm, profiling panel, artefact control, biochemical, MLSMR library, data from PS, PMK, MK assays; fold change at 10 µM; compound absorbance at 340 nm, fold over control; 65,000 tested, under 10 active; AID 708, 2007;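 active = at 10 µM dose, initial 340 nm absorbance at least 2 fold that of control wells; inactive = change under 2 fold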;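 note: initial absorbance extrapolated from kinetic A340 decline of NADH oxidation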
* = called active by the depositor; i = inactive; . = no result given; + = active, no number. Sampled rows, rich in hits. Any-hit rate of the full collection: about 6.3%.

SMILES	DPM-DC inhibit	Spn MK inh	NADH coupling	Spn PMK inh	Autofluor 339	Abs 340nm
O=C(O)CCNS(=O)(=O)c1ccc(Oc2ccccc2)cc1	i	10.0	3.0%	0.0	1.13	1.02
COc1ccc(C(=O)Cn2c(=O)c(CCC(=O)O)nn3c4ccccc4nc23)cc1OC	i	11.0	17.0%	11.0	2.83*	1.08
CC(C)=C1C2CC2C2C(C(=O)O)C12 (configuration not stated)	i	0.0	3.0%	9.0	1.07	0.99
CCOC(=O)N1CCC(NC(=O)c2cn(-c3ccc(OC)cc3)c(=O)c3ccccc23)CC1	i	10.0	9.0%	16.0	1.2	1.04
CNC(=O)c1cc2ccc(OC)cc2oc1=O	.	10.0	7.0%	4.0	3.57*	1.21
COCCn1c(=O)[nH]c2cc(C(=O)NCCN3CCN(c4cccc(Cl)c4)CC3)ccc2c1=O	i	10.0	3.0%	0.0	1.32	1.06
COc1cc(C(=O)OCC(=O)c2cc(C)n(C)c2C)cc(NC(=O)c2ccco2)c1OC	i	0.0	11.0%	10.0	2.94*	1.05
CCOc1ncccc1C(=O)OCc1cc(=O)n2c(n1)sc1ccccc12	i	0.0	8.0%	25.0*	1.42	1.03
COc1ccc(-c2nc(C#N)c(N3CC(C)OC(C)C3)o2)cc1OC (configuration not stated)	.	7.0	4.0%	0.0	2.12*	1.09
COc1ccc2cc3cc(C(=O)NCCc4ccc(OC)c(OC)c4)oc3nc2c1	.	1.0	6.0%	10.0	4.61*	1.08
CC(=O)N(Cc1ccco1)C1(C(=O)NC2CCCCC2)CCCCC1	i	8.0	5.0%	6.0	1.16	1.03
N#Cc1nc(-c2ccccc2)oc1N1CCCCC1	.	4.0	4.0%	4.0	3.74*	1.07
Cc1cc(NCCN2CCCCC2)n2c(nc3ccccc32)c1C#N	.	4.0	2.0%	0.0	2.69*	0.99
COc1ccc(C(=O)N2CCN(C(=O)CC(C)C)CC2)cc1OC	i	5.0	4.0%	6.0	1.12	1.04
Cc1nn(-c2ccccc2)c2[nH]c(=O)c(CNc3ccc(N4CCOCC4)cc3)cc12	i	4.0	5.0%	11.0	1.09	0.99
Cc1cc(=O)oc2cc3c(cc12)OCCO3	.	4.0	2.0%	0.0	3.64*	1.09
Cc1ccc2c(CC(=O)O)coc2c1C	i	9.0	7.0%	11.0	1.07	1.05
COc1cc(OC)c2c(C)cc(=O)oc2c1	.	13.0	14.0%	14.0	3.75*	1.04
COc1ccc(N(CC(=O)N2CCCCC2)S(=O)(=O)c2ccccc2)c(OC)c1	i	2.0	2.0%	4.0	1.04	1.04
O=C(NCCc1ccncc1)Nc1ccccc1Cl	i	10.0	8.0%	12.0	1.02	1.01
COc1ccccc1OCC(=O)Nc1ccc(S(=O)(=O)Nc2nc(C)cc(C)n2)cc1	i	9.0	2.0%	0.0	1.03	1.03
COc1ccc(N2CCN(C(=O)c3cn(C4CCCC4)c(=O)c4c3c3ccccc3n4C)CC2)cc1	i	5.0	7.0%	16.0	1.28	1.04
O=C(Nc1ccc(F)cc1)N(Cc1ccco1)Cc1cc2cc3c(cc2[nH]c1=O)OCO3	.	6.0	16.0%	21.0	2.69*	1
COc1ccc(Cl)cc1NC(=O)c1ccco1	i	8.0	5.0%	6.0	1.12	1.05
Cc1ccc2nc(-c3ccc(SCC(=O)O)nc3)[nH]c2c1	+	8.0	17.0%	9.0	3.83*	1.04
SMILES	DPM-DC inhibit	Spn MK inh	NADH coupling	Spn PMK inh	Autofluor 339	Abs 340nm
COC(=O)C(NC(=O)c1ccc(F)cc1)(Nc1nc(C)cs1)C(F)(F)F (configuration not stated)	i	1.0	1.0%	2.0	1.08	1.03
CCOC(=O)c1cnn2c(N)c(C#N)nnc12	i	2.0	1.0%	1.0	1.09	1.03
CCn1c(CNC(=O)c2ccco2)nnc1SCC(=O)Nc1cc(C(F)(F)F)ccc1Cl	i	10.0	7.0%	8.0	1.04	0.98
COC(=O)c1cc(OC)c(OC)c(OC)c1N	i	11.0	7.0%	4.0	2.3*	1.06
CC(C)C(=O)Nc1ccc(-c2nc3cccnc3o2)cc1	.	7.0	4.0%	12.0	2.45*	1.15
O=C(CSC1=NCCS1)N1CCCC1	i	0.0	5.0%	14.0	1.05	1.02
COc1cc(-c2nc3cnccc3n2C)cc(OC)c1OC	+	0.0	20.0%	19.0	1.15	0.96
COc1ccc(S(=O)(=O)N2CCCC2C(=O)Nc2ccc(C(C)=O)cc2)cc1 (configuration not stated)	i	2.0	2.0%	4.0	1.02	1.04
CC(C)Cn1c(-c2cccs2)nc2nc3ccccc3nc21	.	0.0	1.0%	2.0	3.91*	1.07
O=C(O)CCc1nn2cc(-c3ccccc3)nc2[nH]c1=O	.	3.0	4.0%	4.0	2.35*	1.07
COc1ccc2[nH]c(=O)c(CN(CCCN3CCOCC3)C(=O)NCc3ccccc3)cc2c1	i	7.0	13.0%	14.0	3.27*	1.05
CCCCn1c(SCC(=O)c2ccc(OC)cc2OC)nc2cc(S(N)(=O)=O)ccc21	i	4.0	14.0%	10.0	2.53*	1.05
COC(=O)C(CCCCNC(=O)OCc1ccccc1)NC(=O)CN (configuration not stated)	i	7.0	2.0%	10.0	1.19	0.99
O=C(c1ccco1)N1CCN(C(=O)c2cc3c(s2)-c2ccccc2OC3)CC1	.	10.0	6.0%	0.0	2.43*	1.07
CC(=O)CCc1ccc(OC(=O)c2cccnc2)cc1	i	6.0	2.0%	0.0	1.06	1.05
CC(C)(NO)/C(=N/O)c1cccs1	i	3.0	3.0%	6.0	1.08	1.03
O=C(CSCc1cccc(F)c1)N1CCN(c2ccccc2)CC1	i	7.0	12.0%	25.0*	1.01	1
COc1ccccc1N(C(=O)c1snc(C(N)=O)c1N)C(C(=O)NC1CCCC1)c1ccco1 (configuration not stated)	i	6.0	15.0%	10.0	2.85*	1.02
Cc1c(OCc2nn[nH]n2)ccc2c3c(c(=O)oc12)CCC(C)C3 (configuration not stated)	.	0.0	1.0%	2.0	3.83*	1.12
CCc1c(C)nc2cc(-c3cc(OC)cc(OC)c3)nn2c1N1CCCC1	i	4.0	2.0%	2.0	1.26	1.02
